Source: PubChem (Broad Institute)
Many of the other results were omitted from the sample, so hits are more common in it than they were.
Tg IFNy HTS – blocks Toxoplasma gondii growth in the presence of IFN-gamma; Toxoplasma gondii growth in IFN-gamma-treated host cells; stronger effect = lower value; activity change, negative = inhibition, % (concentration not given with the values); AID 1259416; 3.8% of 69,000 active; in the data active means activity change below about -70%, passing the limit was not always enough;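 further: host cells are HeLa cells infected with Toxoplasma gondii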
Starred values were filed as active, the others as inactive; ! = a repeat was not active.

Screening CN(C)CC(=O)NCCC1CCCCN1 (stereo not given) returned Tg IFNy HTS -5.
For CCn1c(CNC(=O)c2c(C)nc3ccc(Cl)cn23)nc2ccccc21 the results were Tg IFNy HTS -26.
Cc1cc(NC(=O)c2nc(-c3cccc(F)c3)n3c2CCCCC3)no1 was read as Tg IFNy HTS 236.
For CC1Cc2cc(CN(C)C(=O)Cn3c(=O)oc4ccc(Cl)cc43)ccc2O1 (stereo not given) the results were Tg IFNy HTS -92*.
For CCn1c(SCc2nc(-c3ccc(C)cc3)oc2C)nc2c(=O)[nH]cnc21 the results were Tg IFNy HTS 24.
CC(C)NC(=O)N1CC[C@@H]2N(S(C)(=O)=O)CC[C@@]2(C(=O)N2CCOCC2)CC1 was read as Tg IFNy HTS 29.
CCCN1CCC(c2cc3c(ncn3C)c(-c3ccc(OC)cc3)n2)CC1 was read as Tg IFNy HTS 6.
[O-][NH2+]c1ccc(O)c2ncccc12 was read as Tg IFNy HTS -84*!.
CCC(C)NCCOc1ccc(C(C)(C)c2ccccc2)cc1 (stereo not given) was read as Tg IFNy HTS -7.
O=c1cc(-c2ccc(O)c(O)c2)oc2cc(O)cc(O)c12 was read as Tg IFNy HTS 9.
Screening O=C(CNCCNC(=O)c1ccncc1)Nc1ccc(Cl)cc1F returned Tg IFNy HTS 6.
CN1CCN(C(=O)c2cc3c([nH]c2=O)CCCC3)CC1C(=O)O (stereo not given) was read as Tg IFNy HTS -44.
CC(C)N(C)Cc1cnc2n1CCN(C(=O)C1CCOCC1)C2 was read as Tg IFNy HTS 2.
Screening CO[C@@H]1CC[C@@H]2CCOc3c(C#N)cccc3C(=O)N(C)C[C@H](c3ccccc3)CC(=O)N(C)C[C@@H]1O2 returned Tg IFNy HTS 17.
CCn1c(-c2cc(NC(=O)c3cccnc3)n[nH]2)cc2ccccc21 was read as Tg IFNy HTS -105*.
COc1ccc(-c2cc3c(=O)n(Cc4nc(-c5ccccc5C)oc4C)ccn3n2)cc1OC was read as Tg IFNy HTS 7.
For COC(=O)c1c(NCc2ccc(F)cc2F)c2cc(F)ccc2[nH]c1=O the results were Tg IFNy HTS 6.
Screening COc1ccc(C(=O)N2CCc3c([nH]c4ccccc34)C2c2ccc(SC)cc2)cc1OC (stereo not given) returned Tg IFNy HTS inactive.
O=C(NCCS(=O)(=O)c1ccc(F)cc1)C1OCCc2ccccc21 (stereo not given) was read as Tg IFNy HTS 10.
CCN1CCN(C(=O)c2ccc(=O)n(C)c2)C(Cc2cccc(-c3cccs3)c2)C1=O (stereo not given) was read as Tg IFNy HTS 9.
`Cc1ccc2c(c1C)-n1cccc1C1(CCN(S(=O)(=O)c3cccc(Cl)c3)CC1)N2` gave Tg IFNy HTS 23.
For CCOCC1CN(Cc2ccco2)Cc2nccn2C1 (stereo not given) the results were Tg IFNy HTS 9.
For O=C(NCCc1csc(-c2ccc(Cl)cc2)n1)c1cccs1 the results were Tg IFNy HTS -79*.
Cc1ccsc1[C@@H]1CCN(Cc2ccc(-c3ccn[nH]3)o2)C[C@H]1O was read as Tg IFNy HTS 18.
CCCCCCCC(=O)OCC(=O)[C@@]1(O)CC[C@H]2[C@@H]3CCC4=CC(=O)CC[C@]4(C)[C@H]3[C@@H](O)C[C@@]21C was read as Tg IFNy HTS -5.
O=C(CN1CCOCC1)NC[C@H]1N[C@H](CO)[C@@H]1c1ccc(-c2ccccc2)cc1 was read as Tg IFNy HTS -18.
CC[C@]1(O)CC2CN(CCc3c([nH]c4ccccc34)[C@@](C(=O)OC)(c3cc4c(cc3OC)N(C)[C@H]3[C@@](O)(C(=O)OC)[C@H](OC(C)=O)[C@]5(CC)C=CCN6CC[C@]43[C@@H]65)C2)C1 (stereo not given in full) was read as Tg IFNy HTS -82*.
COc1ccccc1N1CCN(C(=O)c2cc3cccnc3n(Cc3ccccc3)c2=O)CC1 was read as Tg IFNy HTS 28.
For Cn1c(=O)c2c(ncn2Cc2ccccc2Cl)n(C)c1=O the results were Tg IFNy HTS -1.
`COc1ccc(-c2cc(=S)sc(N)c2C#N)cc1OC` gave Tg IFNy HTS 65.
For O=C(Nc1cc(Cl)ccc1O)c1ccccc1CN1CCOCC1 the results were Tg IFNy HTS 155.
For COc1cc(NC(C)CCCN)c2ncccc2c1 (stereo not given) the results were Tg IFNy HTS 28.
`COc1ccc(-c2c(C)nc3ccc(Cl)cc3c2-c2ccccc2)cc1OC` gave Tg IFNy HTS -95*.
CCc1cc(CN(C)C(=O)CN2C(=O)c3ccccc3C2=O)on1 was read as Tg IFNy HTS 3.
For CC(C)[C@H](NS(=O)(=O)c1ccc(-c2ccc(Br)cc2)cc1)C(=O)O the results were Tg IFNy HTS 37.
Screening S=C(Nc1ccc(Oc2ccc(Cl)cc2)cc1)Nc1cccc(Cl)c1Cl returned Tg IFNy HTS -32.
`C[C@@H]1CN([C@H](C)CO)C(=O)c2ccccc2-c2ccccc2CO[C@@H]1CN(C)C(=O)Nc1ccc(-c2ccccc2)cc1` gave Tg IFNy HTS -74*.
Screening O=C(NCc1cc(Cl)c2c(c1)OCCCO2)c1nc2ncccn2n1 returned Tg IFNy HTS -5.
`Cc1cc(C)nc(SCC(=O)OCC(=O)Nc2nnc(-c3ccccc3)s2)n1` gave Tg IFNy HTS 78.
For Cc1noc(C)c1C(=O)OCc1ccc(-c2ccc(F)cc2F)o1 the results were Tg IFNy HTS 28.
`N#Cc1c(C(F)(F)F)cc(-c2ccccc2)nc1SCC(N)=O` gave Tg IFNy HTS 30.
Screening CNC(=O)c1ccc(C)c(-n2c(C)cc(OCc3ccc(F)cc3F)c(Br)c2=O)c1 returned Tg IFNy HTS 32.
`Cc1ccc(Sc2cccc3nc(N)nc(N)c23)cc1` gave Tg IFNy HTS -108*.
CC(CCNC(=O)C(C)n1c2ccccc2c2cnn(C)c(=O)c21)N1CCCC1 (stereo not given) was read as Tg IFNy HTS 0.
For Cn1ncc(Br)c1N1C(=O)c2ccccc2C1=O the results were Tg IFNy HTS 7.
Screening O=C(C[C@@H]1CC[C@@H]2[C@H](COC[C@@H](O)CN2Cc2ccc(C(F)(F)F)cc2)O1)N1CCc2ccccc2C1 returned Tg IFNy HTS 4.
Screening C[C@@H]1CN([C@@H](C)CO)C(=O)Cc2cc(NC(=O)C3CCCCC3)ccc2O[C@@H]1CN(C)Cc1ccc(Cl)c(Cl)c1 returned Tg IFNy HTS -87*.
For Cc1cc(C)cc(S(=O)(=O)N2CCC(c3nc(C(=O)N4CCCC4)c(C)o3)CC2)c1 the results were Tg IFNy HTS 22.
`CC(=O)NCCc1csc(C2CCCN(C(=O)/C=C/c3ccccc3Cl)C2)n1` (stereo not given) gave Tg IFNy HTS -6.
CC1CCN(S(=O)(=O)c2ccc3c(c2)CCC(=O)N3CC(=O)Nc2ccc(F)c(F)c2)CC1 was read as Tg IFNy HTS -13.
`CC(=O)[C@]1(O)Cc2c(O)c3c(c(O)c2[C@@H](O[C@H]2C[C@H](N)[C@H](O)[C@H](C)O2)C1)C(=O)c1ccccc1C3=O` gave Tg IFNy HTS -67.
